# Measured values taken from PubChem BioAssay AID488907 (Broad Institute, 2010).
# Potency and affinity values are given separately. Results filed as inconclusive are left out. Values without a mark were called inactive.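 The calls were made as follows: active = fluorescence drops from fewer live microbes, with half-maximal dose at most ten times the top valid tested dose; inconclusive = flat curve with 30 to 70% inhibition, or poor fit; inactive = the rest, including signal rises.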
# Test: Candida growth inhibition combined with fluconazole – CaCi-2 strain, Alamar Blue, dry powder, set 3, dose response (AID 488907)
# Conditions: C. albicans CaCi-2 (fluconazole-resistant clinical isolate) + fluconazole, 48 h; series mostly up to 6 µM; activity change, negative = inhibition: at the top concentration
row,Compound,"activity change, negative = inhibition"
1,O=C(c1ccc(Cl)cc1)N1CCN(c2cccc(C(F)(F)F)n2)CC1,83.2%
2,O=C(c1ccc(Cl)cc1)N1CCN(c2cnccn2)CC1,-15.4%
3,Cc1cccc(N2CCN(C(=O)c3ccc(Cl)cc3)CC2)n1,-6.9%
